From PubChem BioAssay
Active and inactive are the calls of the source.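 How the source made its calls: active means compounds killing one labelled cell type while sparing the other, by normalised counts and ratio limits, not self-fluorescent; inactive means the rest.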

Assay: differential killing of epithelial or mesenchymal cells, primary screen, imaging, PC-3E GFP, TEM4-18 mCherry, co-culture (AID 1345086);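 further: cells exposed to compound for 72 h before imaging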;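 on red/green cell ratio (normalised): normalised mesenchymal count divided by normalised epithelial count so high means epithelial killing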
Conditions: imaging cell counts, at 1 µM; for red/green cell ratio (normalised): actives lie on both sides, counts scaled to control wells, 1 = unselective
[1] = measured here: epithelial PC-3E GFP cell survival
[2] = measured here: mesenchymal TEM4-18 mCherry cell survival

## COC(=O)C[C@@H]1C2(C)C(=O)[C@@H](CC3=C4C=C(OC)O[C@@H](c5ccoc5)[C@]4(C)CCC32)[C@H](O)C1(C)C (stereo not given in full)
  red/green cell ratio (normalised): 1.13 (inactive)
[1]
  normalised cell number: 0.99
[2]
  normalised cell number: 1.12

## CC(C)CCCC(C)C1CCC2C3CC(=O)[C@H]4C[C@@H](O)CC[C@]4(C)C3CC[C@]12C (stereo not given in full)
  red/green cell ratio (normalised): 1.01 (inactive)
[1]
  normalised cell number: 1.04
[2]
  normalised cell number: 1.05

## COc1cc(/C=C/C(=O)O)cc(OC)c1O
  red/green cell ratio (normalised): 1.1 (inactive)
[1]
  normalised cell number: 1.09
[2]
  normalised cell number: 1.2

## O=c1cc(-c2ccccc2)oc2cc(O)ccc12
  red/green cell ratio (normalised): 0.8 (inactive)
[1]
  normalised cell number: 1.2
[2]
  normalised cell number: 0.97

## COC(=O)c1ccc(C(CC(C)C)NC(C)=O)o1 (stereo not given)
  red/green cell ratio (normalised): 1 (inactive)
[1]
  normalised cell number: 1.11
[2]
  normalised cell number: 1.12

## CC(=O)C(C)(C)[C@H]1OC2CC[C@@]3(C)[C@@](O)(CC[C@H]4Cc5c([nH]c6ccccc56)[C@@]43C)C2=CC1=O (stereo not given in full)
  red/green cell ratio (normalised): 0.87 (inactive)
[1]
  normalised cell number: 1.15
[2]
  normalised cell number: 1

## CC(C)CC1C(=O)OC(C(C)C)C(=O)N(C)C(C(C)C)C(=O)OC(C(C)C)C(=O)N(C)C(C(C)C)C(=O)OC(C(C)C)C(=O)N1C (stereo not given)
  red/green cell ratio (normalised): 0.99 (inactive)
[1]
  normalised cell number: 1.17
[2]
  normalised cell number: 1.15

## Nc1nc(=S)c2ncn(C3O[C@H](CO)[C@@H](O)[C@H]3O)c2[nH]1 (stereo not given in full)
  red/green cell ratio (normalised): 0.83 (inactive)
[1]
  normalised cell number: 1.02
[2]
  normalised cell number: 0.85

## O=c1c(-c2ccc(O)cc2)coc2c(C3O[C@H](CO)[C@@H](O)[C@H](O)[C@H]3O)c(O)ccc12 (stereo not given in full)
  red/green cell ratio (normalised): 1 (inactive)
[1]
  normalised cell number: 1.12
[2]
  normalised cell number: 1.13

## Cc1ccc(S[C@H]2OC(COCc3ccccc3)C(OC(=O)CCC(=O)O)[C@@H]3OC(=O)N[C@H]23)cc1 (stereo not given in full)
  red/green cell ratio (normalised): 0.99 (inactive)
[1]
  normalised cell number: 1.11
[2]
  normalised cell number: 1.1

## CC(C)(O)[C@@H]1CC[C@](C)([C@H]2[C@@H](O)C[C@@]3(C)C4C[C@H](O[C@@H]5O[C@H](CO)[C@@H](O)[C@H](O)[C@H]5O)C5C(C)(C)[C@@H](O[C@@H]6OC[C@@H](O)[C@H](O)[C@H]6O)CC[C@@]56C[C@@]46CC[C@]23C)O1 (stereo not given in full)
  red/green cell ratio (normalised): 0.94 (inactive)
[1]
  normalised cell number: 0.98
[2]
  normalised cell number: 0.92

## O=C1OCC[C@H]1Oc1ccc(Oc2cnc3ccc(Cl)cc3n2)cc1
  red/green cell ratio (normalised): 1.01 (inactive)
[1]
  normalised cell number: 1.08
[2]
  normalised cell number: 1.09

## CC(CC(=O)N1C(=S)SC[C@@H]1c1ccccc1)N1C(=S)SC[C@@H]1c1ccccc1 (stereo not given in full)
  red/green cell ratio (normalised): 0.88 (inactive)
[1]
  normalised cell number: 1.18
[2]
  normalised cell number: 1.04

## CC1(C)CC2C1CCC1(CBr)CCC3C(CC(=O)O)C(=O)OC32C1 (stereo not given)
  red/green cell ratio (normalised): 0.9 (inactive)
[1]
  normalised cell number: 1.14
[2]
  normalised cell number: 1.02

## C[C@@H]1C[C@H](O)[C@@H](O)CO1
  red/green cell ratio (normalised): 0.94 (inactive)
[1]
  normalised cell number: 1.12
[2]
  normalised cell number: 1.05

## CC(=O)O[C@@H]1CC2C(C)(C)[C@H](O)C[C@H](O)[C@]2(C)C2CC[C@@]3(C)[C@H](c4ccoc4)OC(=O)[C@H]4O[C@]43[C@@]21C (stereo not given in full)
  red/green cell ratio (normalised): 1.01 (inactive)
[1]
  normalised cell number: 1.01
[2]
  normalised cell number: 1.03

## O=C(NCc1ccccc1)C1O[C@H](NCc2ccccc2)[C@@H](O)[C@@H](O)C1O (stereo not given in full)
  red/green cell ratio (normalised): 1.04 (inactive)
[1]
  normalised cell number: 1.09
[2]
  normalised cell number: 1.13

## CCOC(=O)O[C@]1(C(=O)COC(=O)CC)CCC2C3CCC4=CC(=O)C=C[C@]4(C)C3[C@@H](O)C[C@@]21C (stereo not given in full)
  red/green cell ratio (normalised): 0.87 (inactive)
[1]
  normalised cell number: 1.29
[2]
  normalised cell number: 1.13

## COc1cc(C(=O)O)cc(C)c1C(=O)CC(C)O (stereo not given)
  red/green cell ratio (normalised): 0.9 (inactive)
[1]
  normalised cell number: 1.04
[2]
  normalised cell number: 0.94

## CC1CC(O)C2C=CC(CC(=O)O1)O2 (stereo not given)
  red/green cell ratio (normalised): 0.76 (inactive)
[1]
  normalised cell number: 0.7
[2]
  normalised cell number: 0.53

## Cc1oc(=O)c2c(O)cc(O)c(C)c2c1C
  red/green cell ratio (normalised): 1.03 (inactive)
[1]
  normalised cell number: 1.11
[2]
  normalised cell number: 1.14

## O=C(NCC1O[C@@H](OC2C(NC(=O)c3ccccc3)C[C@@H](NC(=O)c3ccccc3)[C@H](OC3OC(COS(=O)(=O)O)[C@@H](OS(=O)(=O)O)[C@H](NC(=O)c4ccccc4)[C@H]3OS(=O)(=O)O)[C@H]2OS(=O)(=O)O)[C@H](OS(=O)(=O)O)[C@@H](OS(=O)(=O)O)C1OS(=O)(=O)O)c1ccccc1 (stereo not given in full)
  red/green cell ratio (normalised): 1.21 (inactive)
[1]
  normalised cell number: 0.96
[2]
  normalised cell number: 1.16

## O=C(O)c1ccc([C@H](O)c2ccccc2)cn1
  red/green cell ratio (normalised): 1.05 (inactive)
[1]
  normalised cell number: 1.03
[2]
  normalised cell number: 1.09

## COc1c(N2CC[C@@H](CN)C2)c(F)cc2c(=O)c(C(=O)O)cn(Cc3ccc(-c4ccccc4)cc3)c12
  red/green cell ratio (normalised): 1.14 (inactive)
[1]
  normalised cell number: 0.86
[2]
  normalised cell number: 0.98

## O=C(O)CCc1ccccc1O
  red/green cell ratio (normalised): 0.97 (inactive)
[1]
  normalised cell number: 1.1
[2]
  normalised cell number: 1.07

## CC(=O)OCC(=O)[C@@]1(O)CCC2C3C[C@H](C)C4=CC(=O)C=CC4(C)C3[C@@H](O)CC21C (stereo not given in full)
  red/green cell ratio (normalised): 1.09 (inactive)
[1]
  normalised cell number: 1.16
[2]
  normalised cell number: 1.27

## CCN1CC(CCN2CCOCC2)C(C(c2ccccc2)c2ccccc2)C1=O (stereo not given)
  red/green cell ratio (normalised): 0.72 (inactive)
[1]
  normalised cell number: 1.12
[2]
  normalised cell number: 0.81

## COc1c(F)c(F)cc(C(N)=O)c1F
  red/green cell ratio (normalised): 1.04 (inactive)
[1]
  normalised cell number: 0.96
[2]
  normalised cell number: 0.99

## COc1ccc2oc(-c3ccccc3)c(OC)c(=O)c2c1
  red/green cell ratio (normalised): 0.79 (inactive)
[1]
  normalised cell number: 1.37
[2]
  normalised cell number: 1.08

## CC1=C2[C@H](C=C3CCC[C@@H](C)[C@]3(C)[C@@H]2O)OC1=O
  red/green cell ratio (normalised): 0.84 (inactive)
[1]
  normalised cell number: 1.01
[2]
  normalised cell number: 0.85

## CNC1C(O[C@@H]2OC(CO)C(N)[C@H](O)C2O)OC2CC(N)[C@@H](OC3C(N)C[C@@H](N)C(O)[C@H]3O)OC2C1O (stereo not given in full)
  red/green cell ratio (normalised): 1.2 (inactive)
[1]
  normalised cell number: 0.92
[2]
  normalised cell number: 1.1

## C[C@H](CCC(=O)NCC(=O)O)[C@H]1CCC2C3C(C[C@H](O)[C@@]21C)[C@@]1(C)CC[C@@H](O)CC1C[C@H]3O (stereo not given in full)
  red/green cell ratio (normalised): 1.13 (inactive)
[1]
  normalised cell number: 0.89
[2]
  normalised cell number: 1.01

## CC(CC(=O)N1C(=O)OC[C@H]1c1ccccc1)N1CCSC1=S (stereo not given in full)
  red/green cell ratio (normalised): 0.94 (inactive)
[1]
  normalised cell number: 1.15
[2]
  normalised cell number: 1.08

## CC(=O)OC1(C)CC[C@@]23CC1C(C)(C)[C@@H]2CC[C@H]3C (stereo not given in full)
  red/green cell ratio (normalised): 0.99 (inactive)
[1]
  normalised cell number: 1.16
[2]
  normalised cell number: 1.15

## CCC(/C=C/[C@@H](C)[C@H]1CCC2C3CC=C4C[C@@H](O)CC[C@]4(C)C3CC[C@@]21C)C(C)C (stereo not given in full)
  red/green cell ratio (normalised): 1.07 (inactive)
[1]
  normalised cell number: 1.13
[2]
  normalised cell number: 1.2

## CC(=O)OCC1O[C@@H](OC(C)=O)C(NC(=O)OCc2ccccc2)[C@@H](OC(C)=O)C1OC(C)=O (stereo not given in full)
  red/green cell ratio (normalised): 0.94 (inactive)
[1]
  normalised cell number: 1.16
[2]
  normalised cell number: 1.09

## COc1cc([C@@H]2c3cc4c(cc3[C@H](O)C3COC(=O)[C@H]32)OCO4)cc(OC)c1OC (stereo not given in full)
  red/green cell ratio (normalised): 1.4 (inactive)
[1]
  normalised cell number: 0.16
[2]
  normalised cell number: 0.22

## Cc1ccc(S(=O)(=O)O[C@@H]2CCOC2=O)cc1
  red/green cell ratio (normalised): 0.71 (inactive)
[1]
  normalised cell number: 1.41
[2]
  normalised cell number: 1.01

## CC(=O)OCC1O[C@H]2OC(=O)NC2[C@@H](OC(C)=O)C1OC(C)=O (stereo not given in full)
  red/green cell ratio (normalised): 0.82 (inactive)
[1]
  normalised cell number: 1.33
[2]
  normalised cell number: 1.08

## COc1cc(OC)c2c(O)c(C(C)=O)c(C)cc2c1
  red/green cell ratio (normalised): 1.01 (inactive)
[1]
  normalised cell number: 1.08
[2]
  normalised cell number: 1.09

## N=c1ccn2c(n1)O[C@@H]1[C@@H](O)[C@H](CO)O[C@@H]12
  red/green cell ratio (normalised): 0.99 (inactive)
[1]
  normalised cell number: 0.27
[2]
  normalised cell number: 0.27

## COc1cc(O)c2c(c1)[C@@H](O)[C@@]13CO[C@@H](O)[C@@]1(O3)C2=O
  red/green cell ratio (normalised): 1.09 (inactive)
[1]
  normalised cell number: 1.01
[2]
  normalised cell number: 1.1

## CC(=O)OC1CC(C)OC(=O)CCC(O)CC1=O (stereo not given)
  red/green cell ratio (normalised): 0.98 (inactive)
[1]
  normalised cell number: 0.98
[2]
  normalised cell number: 0.96

## CC1OC(O[C@H]2/C=C/C=C/C=C/C=C/C=C/C=C/C=C/[C@H](C)[C@@H](O)[C@@H](C)[C@H](C)OC(=O)CC(O)CC(O)CCC(O)C(O)CC(O)C[C@]3(O)C[C@H](O)C(C(=O)O)C(C2)O3)C(O)[C@@H](N)C1O (stereo not given in full)
  red/green cell ratio (normalised): 1 (inactive)
[1]
  normalised cell number: 1.18
[2]
  normalised cell number: 1.18

## COc1c(N2CC[C@@H](CN)C2)c(F)cc2c(=O)c(C(=O)NO)cn(C3CC3)c12
  red/green cell ratio (normalised): 1.1 (inactive)
[1]
  normalised cell number: 1.04
[2]
  normalised cell number: 1.15

## O=C1CCC[C@@H](N2C(=S)OC[C@H]2c2ccccc2)C1
  red/green cell ratio (normalised): 0.91 (inactive)
[1]
  normalised cell number: 1.1
[2]
  normalised cell number: 1.01

## Cc1ccc(S(=O)(=O)O[C@H]2CCOC2=O)cc1
  red/green cell ratio (normalised): 0.92 (inactive)
[1]
  normalised cell number: 1.16
[2]
  normalised cell number: 1.06

## CC1=CC2C(C(C)C)CCC(C)(O)C2CC1 (stereo not given)
  red/green cell ratio (normalised): 1.01 (inactive)
[1]
  normalised cell number: 1.1
[2]
  normalised cell number: 1.11

## NC(=O)c1cc(F)c(F)cc1F
  red/green cell ratio (normalised): 0.98 (inactive)
[1]
  normalised cell number: 1.12
[2]
  normalised cell number: 1.09

## CC(=O)O[C@H]1CC2CCC3C(CC[C@@]4(C)C3C[C@H]([N+]3(C)CCCCC3)[C@@H]4OC(C)=O)[C@@]2(C)C[C@@H]1N1CCCCC1 (stereo not given in full)
  red/green cell ratio (normalised): 0.86 (inactive)
[1]
  normalised cell number: 1.03
[2]
  normalised cell number: 0.88

## CCCCCCCCCCCCCc1ccco1
  red/green cell ratio (normalised): 1.13 (inactive)
[1]
  normalised cell number: 0.74
[2]
  normalised cell number: 0.83

## COC(=O)C[C@@H]1C2(C)C(=O)[C@@H](CC3=C4CC(=O)O[C@@H](c5ccoc5)[C@]4(C)CCC32)[C@H](OC(C)=O)C1(C)C (stereo not given in full)
  red/green cell ratio (normalised): 1.06 (inactive)
[1]
  normalised cell number: 0.96
[2]
  normalised cell number: 1.02

## CCN(Cc1cccc(S(=O)(=O)O)c1)c1cccc(C(=C2C=CC(=[N+](CC)Cc3cccc(S(=O)(=O)O)c3)C=C2)c2ccc(O)cc2S(=O)(=O)[O-])c1
  red/green cell ratio (normalised): 0.88 (inactive)
[1]
  normalised cell number: 1.26
[2]
  normalised cell number: 1.11

## NC(=O)c1cc(F)c(F)cc1NC1CC1
  red/green cell ratio (normalised): 1.15 (inactive)
[1]
  normalised cell number: 1.02
[2]
  normalised cell number: 1.16

## O=Cc1ccccc1O[C@@H]1O[C@H](CO)[C@H](O)[C@@H](O)[C@H]1O
  red/green cell ratio (normalised): 0.97 (inactive)
[1]
  normalised cell number: 0.92
[2]
  normalised cell number: 0.9
